eIF4E 4G PPI: blocks eIF4E binding to eIF4G | P63073+Q04637 | TR-FRET eIF4E-eIF4GI(517-606) binding, 2 h | inhibition, % at 21.7 µM | 220,000 compounds, 0.37% hits | AID 782;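 active = inhibition above about 30%, limit read from the data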;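 note: 0% = full FRET control wells and 100% = background wells lacking eIF4GI fragment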
INS promoter inh: TRM-6 insulin promoter activity inhibition; AID 1273; inhibition, % at 2 µM; 130,000 compounds, 0.9% hits; TRM-6 cells (human fetal islet line), insulin promoter-eGFP reporter, imaging; reporter expression induced with tamoxifen;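 active = inhibition above the mean plus 3 SD, with well images judged a real hit on visual review, cut at about 60% in these data, passing the limit was not always enough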
PERK inhibitor: inhibitors of human PERK kinase; 220,000 compounds, 0.17% hits; Q9NZJ5; CHO PERK-DD fusion, SEAP luminescence translation reporter; AID 1416; inhibition, % at 5.6 µM;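 active = inhibition above the mean inhibition of all tested compounds plus 3 SD, set separately per screening campaign, cut at about 2.9% in these data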;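 note: PERK kinase domain activated by AP20187 dimerizer at 100 nM; 0% = DMSO with dimerizer and 100% = rapamycin at 8.4 µM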
Autophagy HCS: modulators of autophagy | MEF GFP-LC3 puncta imaging; test concentration mostly 10 µM | calls only at 10 µM (by protocol) | 190,000 compounds, 0.98% hits | AID 463193;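 active = percentage of spot-positive cells more than 3 SD above its plate mean, without a fluorescence outlier flag or 80% toxicity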;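 note: spot-positive cell cutoff set from DMSO-treated cells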
Ins promoter up: MIN6 insulin promoter up-regulation; z-score at 5 µM; MIN6 insulin promoter-GFP reporter, high-content imaging; hits give high values; AID 1625; 190,000 compounds, 0.3% hits;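 active = z-score above 3 at 5 µM with at least 500 cells counted in the well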
* marks the source's active call; other numbers are inactive results; [ ] = dose if it differs, or a comment. Compounds with a hit are over-represented: about 2% of the library has one in this group of screens.

How did COc1cc2[nH]c(=S)nc(NCCC(C)C)c2cc1OC do in these assays?
eIF4E 4G PPI: -3.7; INS promoter inh: 83.3*; PERK inhibitor: -0.4; Autophagy HCS: inactive; Ins promoter up: -1.13

How did CCS(=O)(=O)N1CCC(C(=O)NCc2ccc(F)cc2)CC1 do in these assays?
eIF4E 4G PPI: 4.2; INS promoter inh: -14.3; PERK inhibitor: 3.4*; Autophagy HCS: inactive; Ins promoter up: -0.09

Results for COCCn1nnnc1CN(CCc1ccccc1)Cc1cc2cc(OC)ccc2[nH]c1=O ?
INS promoter inh: -53.3; PERK inhibitor: -0.2; Autophagy HCS: inactive

Results for O=C(Nc1cc(Cl)cc(Cl)c1)N1CCCC1 ?
eIF4E 4G PPI: 0.2; PERK inhibitor: -0.3; Ins promoter up: -0.61

How did C/C=C\C=C/C(=O)Nc1cccc(C2=NOC3(C2)C[C@@H](C(N)=O)N(C(=O)/C=C/CC)C3)c1 (some centres undefined) do in these assays?
eIF4E 4G PPI: 75.0*; Ins promoter up: 1.39

What do the screens show for `Nc1ncnc2c1cnn2C1CCCCC1`?
eIF4E 4G PPI: -2.5; PERK inhibitor: 1.2; Ins promoter up: -0.62

Results for O=C(O)COc1ccc(/C=N/NC(=O)c2ccc(-c3csc(Nc4ccc(Cl)cc4)n3)cc2)cc1 ?
eIF4E 4G PPI: 71.9*; PERK inhibitor: 0.8; Ins promoter up: -1.11

What do the screens show for `COc1ccc(NC(=S)N(CCN(C)C)C(C)c2ccco2)cc1Cl` (centres undefined)?
eIF4E 4G PPI: -6.1; INS promoter inh: 13.2; PERK inhibitor: 1.0; Autophagy HCS: inactive; Ins promoter up: -0.5

How did O=[N+]([O-])c1ccc(-c2nc(-c3cccs3)c(-c3cccs3)[nH]2)cc1 do in these assays?
eIF4E 4G PPI: 2.5; INS promoter inh: -73.3; PERK inhibitor: -1.4; Autophagy HCS: active

How did N#C/C(C(=O)Oc1ccccc1)=C1/Nc2ccccc2-c2ccccc21 do in these assays?
eIF4E 4G PPI: -43.7; INS promoter inh: 54.0; PERK inhibitor: 1.2; Autophagy HCS: active; Ins promoter up: -0.83

What do the screens show for `O=C(Nc1nccs1)c1cc(-c2ccco2)nc2ccccc12`?
eIF4E 4G PPI: 35.9*[fluorescence artefact?]; INS promoter inh: 15.4; PERK inhibitor: -0.4; Autophagy HCS: inactive; Ins promoter up: -0.17

Results for Cc1ccc(N(Cc2cc3cc(C)ccc3[nH]c2=O)S(=O)(=O)c2ccccc2)cc1 ?
eIF4E 4G PPI: 1.4; INS promoter inh: -25.8; PERK inhibitor: 0.4; Autophagy HCS: inactive; Ins promoter up: 0.11

How did N#Cc1c(SCC(N)=O)nc2c(c1-c1ccc(OCc3ccccc3)cc1)CCCC2 do in these assays?
INS promoter inh: -11.6; PERK inhibitor: 0.8; Autophagy HCS: inactive

How did O=C(NC1CCCCC1)C(c1ccncc1)N(CC1CCCO1)C(=O)C(F)(F)F (centres undefined) do in these assays?
eIF4E 4G PPI: 6.9; INS promoter inh: 90.0*; PERK inhibitor: 0.5; Autophagy HCS: inactive; Ins promoter up: 0.79

Results for O=C(O)c1cc(-c2ccc(/C=C3/SC(=S)N(Cc4ccccc4)C3=O)o2)ccc1Cl ?
eIF4E 4G PPI: 62.0*; PERK inhibitor: 0.5; Autophagy HCS: inactive

Results for CCN(CC)CCn1c(=S)[nH]c2ccc(Br)cc2c1=O ?
eIF4E 4G PPI: 1.2; INS promoter inh: -33.3; PERK inhibitor: 0.8; Autophagy HCS: inactive; Ins promoter up: 0.34

How did COCCCNC(=O)/C=C/c1c(Cl)cccc1Cl do in these assays?
eIF4E 4G PPI: 1.8; INS promoter inh: 31.6; PERK inhibitor: 0.0; Autophagy HCS: inactive; Ins promoter up: 0.11

Results for CCOC(=O)/C(C#N)=C/c1ccc(OC(=O)c2ccccn2)cc1 ?
eIF4E 4G PPI: 30.7*; PERK inhibitor: 0.3; Autophagy HCS: inactive; Ins promoter up: 0.08

Results for CCCC(=O)Nc1sc(C)c(-c2ccc(C(C)CC)cc2)c1C#N (centres undefined) ?
eIF4E 4G PPI: -5.7; INS promoter inh: 14.0; PERK inhibitor: -0.4; Autophagy HCS: inactive

What do the screens show for `O=[N+]([O-])c1ccc(N2CCCCC2)cc1NCCOc1ccccc1`?
eIF4E 4G PPI: 7.3; INS promoter inh: -7.9; PERK inhibitor: 0.7; Autophagy HCS: inactive; Ins promoter up: -0.87

How did C/C(=N/OCO/N=C(/C)c1ccc(F)cc1)c1ccc(F)cc1 do in these assays?
eIF4E 4G PPI: -2.8; PERK inhibitor: 0.6; Autophagy HCS: inactive; Ins promoter up: 0.08

Results for O=[N+]([O-])c1ccc(Nc2cccc(F)c2)nc1 ?
eIF4E 4G PPI: 0.8; PERK inhibitor: -0.6; Autophagy HCS: inactive; Ins promoter up: -0.47

Results for O=C(O)CC(C(=O)O)N1C(=O)/C(=C/C=C/c2ccco2)SC1=S (centres undefined) ?
eIF4E 4G PPI: 32.1*; PERK inhibitor: 2.1; Ins promoter up: -0.22

How did COc1ccc(S(=O)(=O)N2CCOCC2)cc1NC(=O)CSc1nnc2ccccn12 do in these assays?
eIF4E 4G PPI: -1.9; INS promoter inh: 0.0; PERK inhibitor: 0.7; Autophagy HCS: inactive; Ins promoter up: 0.14

How did O=C(CCCSc1ccccc1)Nc1nc(-c2ccco2)c(-c2ccco2)s1 do in these assays?
eIF4E 4G PPI: 0.0; INS promoter inh: 76.0*; PERK inhibitor: -0.8; Autophagy HCS: inactive; Ins promoter up: -0.16

Results for CC1(C)Cc2ccccc2C(c2cc3ccccc3oc2=O)=N1 ?
eIF4E 4G PPI: -1.8; INS promoter inh: -30.8; PERK inhibitor: -0.4; Autophagy HCS: inactive

How did CC(C)NC(=O)c1sc2nc(-c3cccs3)cc(-c3cccs3)c2c1N do in these assays?
eIF4E 4G PPI: 5.6; INS promoter inh: 43.3; PERK inhibitor: -1.2; Autophagy HCS: active; Ins promoter up: 0.46

What do the screens show for `N=c1c2c(-c3ccccc3)c(-c3ccccc3)n(Cc3ccco3)c2ncn1CCN1CCOCC1`?
INS promoter inh: -9.7; PERK inhibitor: -0.8; Autophagy HCS: active; Ins promoter up: -1.33

What do the screens show for `CN(C(=O)CCc1nc(-c2ccccc2F)no1)c1ccccc1`?
eIF4E 4G PPI: -0.5; PERK inhibitor: 0.5; Autophagy HCS: inactive; Ins promoter up: 0.15

How did O=C1S/C(=C\C=C\c2ccco2)C(=O)N1c1ccc(O)cc1 do in these assays?
eIF4E 4G PPI: -4.6; PERK inhibitor: 1.6; Autophagy HCS: inactive; Ins promoter up: -0.02

Results for CC1(C)Cc2ccccc2C(N/N=C/c2ccc(Cl)cc2)=N1 ?
eIF4E 4G PPI: 20.1; PERK inhibitor: 0.8; Autophagy HCS: inactive; Ins promoter up: 0.21

How did COc1ccc(-c2ncncc2-c2csc(C)n2)c(O)c1 do in these assays?
eIF4E 4G PPI: -2.5; INS promoter inh: 37.9; PERK inhibitor: 2.2; Autophagy HCS: active; Ins promoter up: 0.24

How did O=[N+]([O-])c1ccc(Oc2cccc(F)c2)c2ccncc12 do in these assays?
eIF4E 4G PPI: 8.5; INS promoter inh: 0.0; PERK inhibitor: -0.6; Autophagy HCS: active; Ins promoter up: -0.22

Results for O=C(c1ccc(Cl)c(S(=O)(=O)NCc2ccco2)c1)N1CCN(c2ccccc2F)CC1 ?
eIF4E 4G PPI: -4.4; INS promoter inh: -21.7; PERK inhibitor: -1.5; Autophagy HCS: inactive

How did O=C(Nc1ccccc1N1CCOCC1)C1CCN(S(=O)(=O)c2ccccc2F)CC1 do in these assays?
eIF4E 4G PPI: 1.3; INS promoter inh: -29.7; PERK inhibitor: -0.5; Autophagy HCS: inactive; Ins promoter up: 0.76

How did Cn1nccc1NC(=O)Nc1cccc(Cl)c1Cl do in these assays?
eIF4E 4G PPI: -0.5; PERK inhibitor: 0.6

Bioassay records as filed in PubChem BioAssay.
